# Bioassay records: PubChem, National Center for Advancing Translational Sciences (NCATS)
# BAZ2B block: blocks human BAZ2B. 360,000 compounds, 4.4% hits. AlphaScreen BAZ2B-H3K14Ac peptide displacement. Potency, µM (highest dose often 114 µM), inactives show at the top dose activity change, negative = inhibition, hits mostly inhibitors; further: potency means the concentration at half of the fitted maximal effect; on the % scale 0 is the no-effect control and ±100 the full control effect; nearly all actives have a fitted effect of over 60% in size
#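 Compounds, titrated to a top concentration of 110 uM, were incubated 30 min at room temperature with preformed BAZ2B/acetyl-K14 H3 peptide complex (50 nM each). Proximity signal was measured by AlphaScreen after 20 min with beads.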
# HP1b binding inh: HP1-beta chromodomain-methylated histone interaction inhibition. 390,000 compounds, 0.56% hits. Potency, µM (top dose mostly 114 µM), without a hit: top-dose activity change, negative = inhibition, hits mostly inhibitors. AID 540317. P83916. AlphaScreen HP1-beta / biotin-H3K9me3 peptide binding; further: potency means the concentration at half of the fitted maximal effect; nearly all actives have a fitted effect of over 70% in size
# Target sequence (P83916 whole entry, looked up): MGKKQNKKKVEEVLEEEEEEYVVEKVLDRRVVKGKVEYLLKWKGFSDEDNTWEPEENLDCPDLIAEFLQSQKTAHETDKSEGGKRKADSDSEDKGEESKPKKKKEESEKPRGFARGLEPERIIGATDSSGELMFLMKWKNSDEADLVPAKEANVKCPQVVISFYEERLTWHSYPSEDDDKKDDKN
#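 HP1-beta protein (50 nM final) preincubated 30 min at room temperature with biotinylated H3(1-18)K9me3 peptide (50 nM) in PBS pH 7.4, 0.01% Tween-20, then compound added for 30 min. AlphaScreen streptavidin donor/nickel chelate acceptor beads (10 ug/mL final), 30 min dark, luminescence read.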
# Six1-Eya2 blk: blocks human Six1 binding to Eya2. AlphaScreen GST-Six1/His-Eya2 binding, biochemical; hits give low values. activity change, % (test concentration not listed). 360,000 compounds, 0.56% hits; in the data active means activity change below about -65%; inconclusive means mostly about -30% to -63%; further: on the % scale 0 is the no-effect control and ±100 the full control effect
#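 AlphaScreen luminescence read after one hour at 37 °C in darkness. Pin-transferred compounds met GST-Six1 and His-Eya2 protein (5X stock 250 nM/500 nM) plus glutathione donor and Ni-chelate acceptor beads (5X, 50 ug/mL).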
# JMJD2A Tudor inh: blocks the human JMJD2A Tudor domain | 390,000 compounds, 4.4% hits | Potency, µM (doses to about 114 µM), for the others: at the top dose activity change, negative = inhibition, actives largely listed as inhibitors | AlphaScreen JMJD2A-Tudor / H3K4me3 peptide binding; further: potency means the concentration at half of the fitted maximal effect; on the % scale 0 is the no-effect control and ±100 the full control effect; nearly all actives have a fitted effect of over 50% in size
# G9a block: inhibitors of human histone lysine methyltransferase G9a; Q96KQ7; G9a H3K9 monomethylation, AlphaScreen, 2 h; Potency, µM (doses to about 102 µM), for inactives: top-dose activity, negative = inhibition, actives largely listed as inhibitors; 350,000 compounds, 8.8% hits; AID 504332; further: potency means the concentration at half of the fitted maximal effect; on the % scale 0 is the no-effect control and ±100 the full control effect; nearly all actives have a fitted effect of over 75% in size
# Target sequence (Q96KQ7 913-1193 limits assumed): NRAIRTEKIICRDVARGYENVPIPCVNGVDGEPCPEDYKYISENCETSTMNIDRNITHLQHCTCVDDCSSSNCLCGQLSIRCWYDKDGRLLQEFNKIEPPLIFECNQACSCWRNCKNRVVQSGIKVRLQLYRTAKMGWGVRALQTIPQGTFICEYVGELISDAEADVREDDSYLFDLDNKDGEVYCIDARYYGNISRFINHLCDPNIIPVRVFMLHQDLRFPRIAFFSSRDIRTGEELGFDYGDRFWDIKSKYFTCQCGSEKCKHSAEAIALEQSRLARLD
#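 Using a bead-based AlphaScreen, monomethylated H3K9 product from 2 h room-temperature reactions (G9a 20 nM, peptide 500 nM, SAM 20 uM) was detected with 0.5 ug/mL rabbit anti-H3K9me1 antibody.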
# CtBP-E1A blk: blocks the CtBP interaction with E1A | AlphaScreen GST-E1A/His-CtBP binding, 1536-well; hits give low values | activity change, % (test concentration not listed) | 340,000 compounds, 0.49% hits | AID 651724; in the data active means activity change below about -65%; inconclusive means mostly about -30% to -63%; further: on the % scale 0 is the no-effect control and ±100 the full control effect
#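 GST-E1A and His-tagged CtBP (125 nM each as 5X stock) were preincubated with pin-transferred compound for 2 h at 37 °C in the dark, then glutathione donor and nickel acceptor beads were added for 1 h before AlphaScreen reading.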
# The depositor's hits bear a star; ? = inconclusive; / = no result given; [ ] = another dose, or the depositor's remark. Sampled rows, rich in hits. Any-hit rate of the full collection: about 10%. Unless noted, the call rests on the fitted dose curve; in most records, active means well fitted inhibition curve with a large enough effect; inconclusive means small, poorly fitted or top-dose-only effect; inactive means no such curve, though single readings can be large or run the other way.
SMILES,BAZ2B block,HP1b binding inh,Six1-Eya2 blk,JMJD2A Tudor inh,G9a block,CtBP-E1A blk
CC(C)C[C@H](NC(=O)OC(C)(C)C)c1nnc(SCc2ccccc2)o1,6.6%,52.2%,6.1,5.4%,?,-0.2
Cc1ccc2sc(NNC(=O)c3cc(=O)c4ccccc4o3)nc2c1C,50.1µM*,?,-14.2,56.2µM*,7.08µM*,-3.2
O=C(NCCc1ccccc1)c1ccc2c(=O)[nH]c3c(C(=O)NCC4CCCO4)sc(=S)n3c2c1 (centres undefined),35.5µM*,?,-10.5,44.7µM*,-11.3%[0.501 µM],-0.2
COc1ccc(CCN2C(=O)c3ccccc3NC2c2cc(Cl)c(O)c(OC)c2)cc1 (centres undefined),-15.1%,-12.4%,-15.4,-23.1%,70.8µM*,-3.4
NC(=O)CC[C@@H]1NC(=O)C(Cc2ccc(O)cc2)NC(=O)c2cc([N+](=O)[O-])cc(F)c2NCCC[C@@H](C(N)=O)NC1=O (some centres undefined),?,/,/,/,50.1µM*,/
Cc1ccc2sc(N(CCCN(C)C)C(=O)c3ccc(S(=O)(=O)N(C)C4CCCCC4)cc3)nc2c1C,?,?,?,?,31.6µM*,-29.9
Brc1ccc(OCCCCCN2CCOCC2)cc1,35.5µM*,-25.2%,4.2,3.16µM*,3.16µM*,11.7
COc1cccc(CNc2ccc([N+](=O)[O-])cc2C)c1,-29.2%,27.0%,-13.5,-28.6%,/,-1.7
O=C(C1=C(O)C(=O)N(CCCN2CCOCC2)C1c1ccccn1)c1cccs1 (centres undefined),7.5%,/,/,/,3.9%[59 µM],/
CCN1CCN(S(=O)(=O)c2ccc(Cl)c(C(=O)N(C)CC(=O)Nc3c(C)cccc3C)c2)CC1,/,48.4%,2.8,-0.3%,/,4.2
Cc1ccc(NC(=O)/C=C\C(=O)N(c2ccc(C(C)C)cc2)C(C(=O)NCc2ccco2)c2ccc(Cl)cc2)cc1 (centres undefined),-17.3%,24.3%,/,-27.5%,?,/
COc1ccc(N2CCN(S(=O)(=O)CCNC(=O)COc3ccccc3C)CC2)cc1,?,8.0%,-13.9,-33.1%,44.7µM*,4.5
Cc1sc2nc3c(SC(C)C(=O)O)cc(C(=O)c4ccccc4O)cn3c(=O)c2c1C (centres undefined),?,-13.4%,-20.1,-31.7%,50.1µM*,6.6
C#CCOCCOCCOCCNc1nc(N2CCN(C(=O)Cn3cc(CCCN=C(N)N)nn3)CC2)nc(N2CCN(C(=O)[C@H]([C@@H](C)CC)n3cc(CCCN=C(N)N)nn3)CC2)n1,?,/,/,/,22.4µM*,/
COc1cc(CNn2c(C)n[nH]c2=S)cc(Cl)c1OCc1ccc(F)cc1,?,15.2%,-6.9,-21.5%,?,7.0
O=C(Nc1ccc(OC(F)F)cc1)c1cc(S(=O)(=O)N2CCCCC2)ccc1N1CCOCC1,28.2%,28.9%,-0.4,-1.6%,15.8µM*,2.8
CCOC(=O)CN1C(=O)S/C(=C/c2ccc(OC)c([N+](=O)[O-])c2)C1=O,5.6%,27.9%,0.1,3.5%,24.9%[59 µM],2.1
O=C(Cn1c(=O)nc(-c2ccccc2)c2ccccc21)Nc1ccc(Cl)c(C(F)(F)F)c1,2.5%,32.9%,/,7.3%,-1.8%[12.7 µM],/
COC(=O)[C@]12C(=O)NC[C@H](CN1c1ccc(Cl)c(C)c1)N2C,/,22.3%,0.8,-19.0%,/,1.0
COc1cccc(-c2cc3c(c4c2ccn4C)C2CCC3C2)c1 (centres undefined),/,/,-25.9,/,/,-17.5
O=C(Oc1ccc(C(=S)N2CCC(O)CC2)cc1)c1ccc(Cl)cc1,-12.4%,39.7%,-90.0*,-14.0%,?,-84.2*
O=C(CCC(=O)N(CC(=O)NC1CCCC1)c1cccc(F)c1)Nc1nccs1,2.7%,-7.4%,34.2,-14.0%,-5.5%,1.8
CCOC(=O)C1=C(CS(=O)(=O)c2ccc(C)cc2)NC(=O)NC1c1cc(OC)c(O)c(OC)c1 (centres undefined),-21.4%,36.9%,-0.6,0.0%,9.3%,2.9
C#CCOCCOCCOCCNc1nc(N2CCN(C(=O)CCCCCCCCCCNC(=O)Cn3cc(C[C@@H](C)O)nn3)CC2)nc(N2CCN(C(=O)CCCCCCCCCCNC(=O)[C@@H]([C@H](C)O)n3cc(C)nn3)CC2)n1,3.0%,33.2%,1.9,-26.6%,-1.2%[2.33 µM],-0.7
O=C(O)c1ccccc1NCCO,/,15.5%,9.6,-15.7%,50.1µM*,3.4
SMILES,BAZ2B block,HP1b binding inh,Six1-Eya2 blk,JMJD2A Tudor inh,G9a block,CtBP-E1A blk
COc1ccc(/C=C2/CCc3ccccc3C2=O)cc1OC,?,20.2%,2.4,-12.3%,-1.4%[59 µM],-6.9
O=C(CCCN1C(=O)/C(=C\c2cccs2)SC1=S)Nc1ccc(O)cc1C(=O)O,?,45.8%,-10.4,12.5%,?,/
Cn1c(-c2cccc3ccccc23)n[nH]c1=S,-5.4%,20.5%,2.9,20µM*,5.01µM*,8.0
O=C(CCCn1c(=O)c2cccn2c2ccccc21)NCc1ccccc1Br,2.6%,37.3%,/,-4.9%,-5.2%[59 µM],/
C(=NN=C1c2ccccc2-c2ccccc21)c1c[nH]c2ccccc12,/,?,?,22.4µM*,/,0.5
CC(=O)N/C(=C\c1ccccc1)C(=O)OCc1ccccc1,4.6%,28.6%,1.7,-12.9%,/,1.5
CC(C)n1cnc2c(N(C)c3ccccc3)nc(N(CCN(C)C)Cc3ccccc3)nc21,31.6µM*,?,?,44.7µM*,?,?
CCOc1ccc(Nc2oc(/C=C/c3ccc(OC)c(OC)c3)nc2C#N)cc1,-14.4%,20.0%,/,-31.8%,-12.1%[59 µM],/
O=C(NCC(c1ccco1)N1CCc2ccccc21)c1ccccc1Br (centres undefined),?,-26.4%,-24.4,?,3.7%[0.501 µM],-3.9
CCOC(=O)N1CCN(S(=O)(=O)c2ccc(C(=O)Nc3nnc(CSC)o3)cc2)CC1,79.4µM*,51.1%,?,44.7µM*,-3.5%[59 µM],-10.0
Cc1ccc(C(=O)NCC(c2ccco2)N2CCc3ccccc32)cc1 (centres undefined),?,-23.2%,-13.0,?,50.1µM*,-6.4
CC1=NN(C(N)=S)C(=O)C1N=Nc1ccccc1O (centres undefined),50.1µM*,46.9%,-28.4,56.2µM*,/,/
CC(C)N(Cc1cnn(C)c1)C(=O)c1ccc(OC2CCN(Cc3ccccn3)CC2)cc1,89.1µM*,27.7%,-5.7,-35.9%,44.7µM*,-4.3
COc1ccccc1OCC(=O)N1CCN(C(=O)COc2ccccc2OC)CC1,-13.6%,27.9%,22.1,-20.1%,39.8µM*,7.2
CC1CN(CCOc2ccc(F)cc2)CC(C)O1 (centres undefined),50.1µM*,?,1.6,20µM*,7.08µM*,9.9
CC(C)C[C@H]1CN(CCCC[C@H]2CNC(=O)C(=O)N2CC2CCCCC2)C(=O)C(=O)N1Cc1ccccc1,/,/,35.1,/,/,1.6
